# From article PMC12864922, “TDP-43 directly inhibits mRNA accumulation in neurites through modulation of mRNA stability”
# Substitutions are numbered along the chain they refer to. The full ranking holds about 9,900 sequences; the median of “r (bound/input frequency ratio)” is about 0.7, and the highest 2% start at about 6.5. Only a selection was taken, and the highest values are over-represented in it overall.
# B1: ENSMUSG00000061578.324|Ksr2|150:154 (ssRNA)
# RNA: GGGAGUUCUACAGUCCGACGAUCGCUUCGAUAUCCGCAUGCUAGUAGCUCAAUGACCCAGUGGGUCACAGUUCUAGGCGCUCCAAGGAAGCCAGGGGAGGGGGACUCCUCAGGAAGGAGUGACCAGUCACCUGCCUCCCAGGGUUCUGCCUUGCCCUUAAGCUAGGGUCCUUCAAGCAUCCACAGACUUAGACACACGUGGUAACAUGCUUGUAAUCCUGGCACUCUGGAGGCUGAGGCAGGAGGAUAACAAGUCUAGACUAUAUAUGAUUUCUGAGGGUCUGUUAGUGAAUAAGUACCUGGACUCUUGCGGUCGCACUAGUGUGGAAUUCUCGGGUGUCAAGG
# B2: ENSMUSG00000032194.273|Kank2|97:101;184:188 (ssRNA)
# RNA: GGGAGUUCUACAGUCCGACGAUCGCUUCGAUAUCCGCAUGCUAGUGGAUGGAUGCAUAAAUGAAUAGAUGGAUGGAUGAAUGAACAGAUAGAUGAAUGGAUGGAUGGACAGGUGGGUGGAUGGAUGGGUGGACGGAUGACACACGGGUGGGUGGAUGGAUAAAUGAGCAAUGGAUGAGAAACUGGGUUGGCUGGUGGGUAGAUGUCAUGAUGGAGUCUUUGCACGUCAUACAAACAGAAAACCAAACUUCAGGACAGACAGCUGCUGGUGUCUCUGGAUGCUCACAGCCUAGGGCACAUUUGACUCUUGCGGUCGCACUAGUGUGGAAUUCUCGGGUGUCAAGG
# B3: ENSMUSG00000032194.278|Kank2 (ssRNA)
# RNA: GGGAGUUCUACAGUCCGACGAUCGCUUCGAUAUCCGCAUGCUAGGAUGAAUGAACAGAUAGAUGAAUGGAUGGAUGGACAGGUGGGUGGAUGGAUGGGUGGACGGAUGAGUGUGGGGUGGGUGGAUGGAUAAAUGAGCAAUGGAUGAGAAACUGGGUUGGCUGGUGGGUAGAUGUCAUGAUGGAGUCUUUGCACGUGUAUGAAACAGAAAACCAAACUUCAGGACAGACAGCUGCUGGUGUCUCUGGAUGCUCACAGCCUAGGGCACAUUUGAAAGGUCGUGCUCUGAGCUGAGCCCUGAGUUCUCUUGCGGUCGCACUAGUGUGGAAUUCUCGGGUGUCAAGG
# B4: ENSMUSG00000032194.276|Kank2 (ssRNA)
# RNA: GGGAGUUCUACAGUCCGACGAUCGCUUCGAUAUCCGCAUGCUAGAAUAGAUGGAUGGAUGAAUGAACAGAUAGAUGAAUGGAUGGAUGGACAGGUGGGUGGAUGGAUGGGUGGACGGAUGAGUGUGGGGUGGGUGGAUGGAUAAAUGAGCAAUGGAUGAGAAACUGGGUUGGCUGGUGGGUAGAUGUCAUGAUGGAGUCUUUGCACGUGUAUGAAACAGAAAACCAAACUUCAGGACAGACAGCUGCUGGUGUCUCUGGAUGCUCACAGCCUAGGGCACAUUUGAAAGGUCGUGCUCUGAGCUCUCUUGCGGUCGCACUAGUGUGGAAUUCUCGGGUGUCAAGG
# B5: ENSMUSG00000032194.274|Kank2 (ssRNA)
# RNA: GGGAGUUCUACAGUCCGACGAUCGCUUCGAUAUCCGCAUGCUAGGAUGCAUAAAUGAAUAGAUGGAUGGAUGAAUGAACAGAUAGAUGAAUGGAUGGAUGGACAGGUGGGUGGAUGGAUGGGUGGACGGAUGAGUGUGGGGUGGGUGGAUGGAUAAAUGAGCAAUGGAUGAGAAACUGGGUUGGCUGGUGGGUAGAUGUCAUGAUGGAGUCUUUGCACGUGUAUGAAACAGAAAACCAAACUUCAGGACAGACAGCUGCUGGUGUCUCUGGAUGCUCACAGCCUAGGGCACAUUUGAAAGGUCCUCUUGCGGUCGCACUAGUGUGGAAUUCUCGGGUGUCAAGG
# B6: ENSMUSG00000032194.275|Kank2 (ssRNA)
# RNA: GGGAGUUCUACAGUCCGACGAUCGCUUCGAUAUCCGCAUGCUAAUAAAUGAAUAGAUGGAUGGAUGAAUGAACAGAUAGAUGAAUGGAUGGAUGGACAGGUGGGUGGAUGGAUGGGUGGACGGAUGAGUGUGGGGUGGGUGGAUGGAUAAAUGAGCAAUGGAUGAGAAACUGGGUUGGCUGGUGGGUAGAUGUCAUGAUGGAGUCUUUGCACGUGUAUGAAACAGAAAACCAAACUUCAGGACAGACAGCUGCUGGUGUCUCUGGAUGCUCACAGCCUAGGGCACAUUUGAAAGGUCGUGCUCCUCUUGCGGUCGCACUAGUGUGGAAUUCUCGGGUGUCAAGG
# B7: ENSMUSG00000032194.274|Kank2|91:95;178:182 (ssRNA)
# RNA: B5 RNA with G134C, U135A, G136C, U137A, G138C, G221C, U222A, A223U, U224A, G225C
# B8: ENSMUSG00000032194.272|Kank2|103:107;190:194 (ssRNA)
# RNA: GGGAGUUCUACAGUCCGACGAUCGCUUCGAUAUCCGCAUGCUAGGGUGGGUGGAUGGAUGCAUAAAUGAAUAGAUGGAUGGAUGAAUGAACAGAUAGAUGAAUGGAUGGAUGGACAGGUGGGUGGAUGGAUGGGUGGACGGAUGACACACGGGUGGGUGGAUGGAUAAAUGAGCAAUGGAUGAGAAACUGGGUUGGCUGGUGGGUAGAUGUCAUGAUGGAGUCUUUGCACGUCAUACAAACAGAAAACCAAACUUCAGGACAGACAGCUGCUGGUGUCUCUGGAUGCUCACAGCCUAGGGCACCUCUUGCGGUCGCACUAGUGUGGAAUUCUCGGGUGUCAAGG
# B9: ENSMUSG00000032194.279|Kank2 (ssRNA)
# RNA: GGGAGUUCUACAGUCCGACGAUCGCUUCGAUAUCCGCAUGCUAAUGAACAGAUAGAUGAAUGGAUGGAUGGACAGGUGGGUGGAUGGAUGGGUGGACGGAUGAGUGUGGGGUGGGUGGAUGGAUAAAUGAGCAAUGGAUGAGAAACUGGGUUGGCUGGUGGGUAGAUGUCAUGAUGGAGUCUUUGCACGUGUAUGAAACAGAAAACCAAACUUCAGGACAGACAGCUGCUGGUGUCUCUGGAUGCUCACAGCCUAGGGCACAUUUGAAAGGUCGUGCUCUGAGCUGAGCCCUGAGUUCCAGCCCUCUUGCGGUCGCACUAGUGUGGAAUUCUCGGGUGUCAAGG
# B10: ENSMUSG00000032194.277|Kank2 (ssRNA)
# RNA: GGGAGUUCUACAGUCCGACGAUCGCUUCGAUAUCCGCAUGCUAAUGGAUGGAUGAAUGAACAGAUAGAUGAAUGGAUGGAUGGACAGGUGGGUGGAUGGAUGGGUGGACGGAUGAGUGUGGGGUGGGUGGAUGGAUAAAUGAGCAAUGGAUGAGAAACUGGGUUGGCUGGUGGGUAGAUGUCAUGAUGGAGUCUUUGCACGUGUAUGAAACAGAAAACCAAACUUCAGGACAGACAGCUGCUGGUGUCUCUGGAUGCUCACAGCCUAGGGCACAUUUGAAAGGUCGUGCUCUGAGCUGAGCCCCUCUUGCGGUCGCACUAGUGUGGAAUUCUCGGGUGUCAAGG
# Target: TDP-43 (Homo sapiens, UniProt Q13148 1-414)
# Sequence (Q13148 whole entry): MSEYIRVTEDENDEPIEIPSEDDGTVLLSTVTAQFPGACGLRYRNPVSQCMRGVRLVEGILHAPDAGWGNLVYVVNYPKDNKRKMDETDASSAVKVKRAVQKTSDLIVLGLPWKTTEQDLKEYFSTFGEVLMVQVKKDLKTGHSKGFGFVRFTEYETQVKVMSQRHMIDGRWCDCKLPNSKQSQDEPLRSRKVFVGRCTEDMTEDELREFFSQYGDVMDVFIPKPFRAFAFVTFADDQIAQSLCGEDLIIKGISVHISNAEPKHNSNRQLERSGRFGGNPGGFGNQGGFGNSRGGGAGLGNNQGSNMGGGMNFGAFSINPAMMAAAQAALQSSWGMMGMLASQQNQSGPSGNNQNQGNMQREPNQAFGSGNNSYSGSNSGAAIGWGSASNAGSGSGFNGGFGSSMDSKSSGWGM
# Assay: RNA Bind-n-Seq with designed 260-mer pool; 25 mM Tris-HCl, 150 mM KCl, 3 mM MgCl2, BSA (printed 500 mg/mL), 20 units/mL SUPERase IN; pH not stated; 500 nM RNA pool, 1 h, 4 C; TDP-43 5, 50, 500 nM; high values mean tight binding
# Settings: protein: recombinant; tags: SBP (GST cleaved off with PreScission; pGEX-GST-SBP)
# Method in brief: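 In 25 mM Tris-HCl, 150 mM KCl, 3 mM MgCl2, BSA and SUPERase IN, 500 nM of an in vitro-transcribed 260-nt 3′ UTR oligo pool was incubated for 1 h at 4 °C with SBP-tagged TDP-43 (5, 50 or 500 nM) captured on streptavidin beads. RNA remaining after washes was biotin-eluted, reverse transcribed, PCR-amplified and sequenced. Binding, R, is the bound-sample abundance of each oligo, normalized to mapped reads, divided by its abundance in input. Each duplicate used a separate, independent protein batch.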
row,Binder,binding signal
1,B1,0.658 R (bound/input frequency ratio)
2,B2,6.83 R (bound/input frequency ratio)
3,B3,5.8 R (bound/input frequency ratio)
4,B4,6.02 R (bound/input frequency ratio)
5,B5,6.07 R (bound/input frequency ratio)
6,B6,7.07 R (bound/input frequency ratio)
7,B7,5.59 R (bound/input frequency ratio)
8,B8,5.68 R (bound/input frequency ratio)
9,B9,5.39 R (bound/input frequency ratio)
10,B10,7.21 R (bound/input frequency ratio)
